# Test results from PubChem BioAssay (NCATS).
# Values without a mark were called inactive. Results filed as inconclusive are left out. Activity calls are given as the source filed them. Unless noted, calls follow the shape of the dose curve; as a rule, active = well fitted curve in either direction with a large enough effect (not every such curve was filed as active); inconclusive = small, poorly fitted or top-dose-only effect, or another doubt; inactive = flat fitted curve, though single readings scatter.
# Key:
# [1] = AP1 Signaling Pathway (AID 357); conditions: ME-180 (cervical carcinoma) AP-1-bla reporter, EGF-induced, beta-lactamase ratio, 5 h; at 17.2 µM (top of the series) unless noted;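 also: ME-180 reporter cells stimulated with EGF at its EC50 level; % is scaled to controls: 0 for no effect and ±100 for the full control effect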
# Method in brief: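 Titration-series screen for positive or negative modulators of EC50 EGF-induced signaling in ME-180 cells carrying an AP-1-driven beta-lactamase reporter. After 5 hours at 37 degrees Celsius, CCF4 460nm/530nm emission ratio gave %Activity; AC50 values derived.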
# [2] = biological target: Glucocorticoid receptor (Homo sapiens) (UniProt P04150); assay: GR-GFP Redistribution (AID 450;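 active = compounds whose dose series gives a full or clear partial fitted curve of increased nuclear translocation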; also: potency is read from the fitted curve at half-maximal effect); conditions: U2OS GR-GFP nuclear translocation, laser cytometry, 2 h
# Chain of Glucocorticoid receptor (Homo sapiens) (P04150 whole entry, looked up, the tested form may be a part): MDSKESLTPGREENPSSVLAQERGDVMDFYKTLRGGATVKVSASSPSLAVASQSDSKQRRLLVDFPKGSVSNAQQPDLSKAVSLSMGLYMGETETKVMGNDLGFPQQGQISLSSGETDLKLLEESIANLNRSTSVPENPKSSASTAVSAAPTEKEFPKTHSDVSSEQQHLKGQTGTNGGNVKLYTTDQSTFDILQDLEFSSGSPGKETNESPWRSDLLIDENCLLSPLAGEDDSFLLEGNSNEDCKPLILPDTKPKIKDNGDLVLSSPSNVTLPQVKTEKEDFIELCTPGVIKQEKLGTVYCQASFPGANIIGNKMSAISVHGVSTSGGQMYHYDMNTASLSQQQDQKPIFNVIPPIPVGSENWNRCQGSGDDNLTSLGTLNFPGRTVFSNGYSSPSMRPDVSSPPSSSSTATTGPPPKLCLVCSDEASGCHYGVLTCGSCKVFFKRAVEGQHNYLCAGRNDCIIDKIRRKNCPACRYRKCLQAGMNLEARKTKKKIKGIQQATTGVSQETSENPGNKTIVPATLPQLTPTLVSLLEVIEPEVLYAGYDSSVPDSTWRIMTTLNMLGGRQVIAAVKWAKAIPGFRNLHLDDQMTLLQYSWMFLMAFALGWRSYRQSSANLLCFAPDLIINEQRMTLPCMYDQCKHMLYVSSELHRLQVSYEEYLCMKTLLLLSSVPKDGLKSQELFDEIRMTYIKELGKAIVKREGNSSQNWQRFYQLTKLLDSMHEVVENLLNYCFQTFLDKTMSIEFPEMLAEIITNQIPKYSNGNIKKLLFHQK
# [3] = Stat Signaling Pathway (AID 446);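 also: ME-180 cervical cancer cells given 40 pM IL-6 alongside compound; SIE-controlled beta-lactamase reporter measured as 460/530 nm FRET emission ratio; % is scaled to controls: 0 for no effect and ±100 for the full control effect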
# Method in brief: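 Normalization used AC90 stimulation (300 pM IL-6) and AC90 inhibition (125 nM pan-JAK inhibitor at 40 pM IL-6). The underlying signal is SIE-driven beta-lactamase in ME-180 cells after 5 h IL-6 exposure with compound.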
# [4] = biological target: Tumor susceptibility gene 101 protein (Homo sapiens) (UniProt Q99816); assay: qHTS Assay for Iinhibitors of HIV-1 Budding by Blocking the Interaction of PTAP/TSG101: Hit Validation (AID 651600; active = well fitted curve in the direction sought with a large enough effect; an effect the other way counts as inactive or inconclusive; also: % is scaled to controls: 0 for no effect and ±100 for the full control effect; nearly all actives have a fitted effect of over 70% in size)
# Method in brief: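 Fluorescence polarization binding assay: Tsg101 binding domain (10 uM) mixed with compounds and FITC-labeled PTAP peptide (50 nM) in HEPES pH 7.5, 0.15 M NaCl, 0.01% Tween 20, EDTA, TCEP; 20 min at r.t.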
# [5] = biological target: Glucocorticoid receptor (Homo sapiens) (UniProt P04150); assay: GR-EFC Redistribution (AID 451; calls by dose curve; also: potency is read from the fitted curve at half-maximal effect); conditions: CHO-K1 GR-EFC translocation, beta-gal luminescence, 2 h
# Method in brief: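 CHO-K1 cells stably expressing nuclear-localized β-gal enzyme acceptor and GR fused C-terminally to the enzyme donor fragment; ligand-driven nuclear translocation restores β-gal by complementation. Compounds titrated up to 46 uM final, 2 h at 37 °C; luminescence read.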
# [6] = biological target: Mitogen-activated protein kinase 10 (Mus musculus) (UniProt Q61831); assay: JNK3 AlphaScreen Assay (AID 530);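 also: kinase came from lysate of stimulated human HepG2 cells; signal reports phosphorylation of biotinylated GST-cJun 1-79 at Ser73 with 10 µM ATP; % is scaled to controls: 0 for no effect and ±100 for the full control effect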
# Method in brief: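 Biotinylated GST-cJun(1-79) served as substrate for JNK3 in HepG2 lysates stimulated with IL-1beta and TNF-alpha. ATP was 10 uM final, pH 7.6. Ser73 phosphorylation was quantified by AlphaScreen (680 nm excitation).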
# [7] = biological target: 3',5'-cyclic-AMP phosphodiesterase 4B (Homo sapiens) (UniProt Q07343); assay: qHTS Assay for Inhibitors of PDE-IV (AID 607; active = well fitted activation curve with a large enough effect in the main read-out, with a control signal flat, not every such curve was filed as active; also: % of control where 0% means no effect)
# Chain of 3',5'-cyclic-AMP phosphodiesterase 4B (Homo sapiens) (Q07343 whole entry, looked up): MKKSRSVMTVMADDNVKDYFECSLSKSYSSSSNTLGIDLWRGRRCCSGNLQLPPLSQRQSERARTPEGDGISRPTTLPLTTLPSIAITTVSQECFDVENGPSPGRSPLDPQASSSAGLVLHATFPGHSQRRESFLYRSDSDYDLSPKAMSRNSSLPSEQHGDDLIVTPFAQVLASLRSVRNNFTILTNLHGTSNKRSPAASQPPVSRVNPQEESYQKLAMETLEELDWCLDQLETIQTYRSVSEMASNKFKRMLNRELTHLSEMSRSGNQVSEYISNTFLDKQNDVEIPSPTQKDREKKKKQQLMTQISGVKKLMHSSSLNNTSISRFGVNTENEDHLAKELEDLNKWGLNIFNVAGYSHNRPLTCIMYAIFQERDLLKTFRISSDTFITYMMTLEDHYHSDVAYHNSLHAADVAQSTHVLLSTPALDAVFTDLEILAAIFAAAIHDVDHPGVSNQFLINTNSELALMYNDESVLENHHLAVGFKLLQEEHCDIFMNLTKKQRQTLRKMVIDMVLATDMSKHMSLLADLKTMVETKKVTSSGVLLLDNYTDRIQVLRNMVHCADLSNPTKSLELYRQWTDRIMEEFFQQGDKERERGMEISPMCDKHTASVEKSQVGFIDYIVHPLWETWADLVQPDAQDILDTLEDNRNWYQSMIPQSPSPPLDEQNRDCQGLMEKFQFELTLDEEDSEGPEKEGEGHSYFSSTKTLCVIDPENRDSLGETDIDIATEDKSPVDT
# Method in brief: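 HEK293 ACTOne cells with CNG channel (1000/well), endogenous PDE4; membrane potential dye, compounds up to 22.9 uM final. Fluorescence Ex 535/Em 590; RO 20-1724 (100 uM final) as reference.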
# [8] = biological target: Guanine nucleotide-binding protein G(i) subunit alpha-1 (Homo sapiens) (UniProt P63096); assay: qHTS Assay for Inhibitors of RGS12 GoLoco Motif Activity (Green Fluorophore) (AID 879; active = well fitted curve in the direction sought with a large enough effect; an effect the other way counts as inactive or inconclusive;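 also: 0% = labeled peptide with Gαi1 and full inhibition = labeled peptide alone without protein; negative values mean loss of peptide binding seen as reduced polarization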)
# Method in brief: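 A drop in FITC polarization marked displacement of the FITC-tagged RGS12 GoLoco peptide (10 nM) from Gαi1 (50 nM). Compounds were incubated 10 min at room temperature in Tris pH 7.5 buffer containing 150 mM NaCl, 0.1 mM GDP and 0.05% NP40; unlabeled peptide titration served as control.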
# [9] = biological target: Cytochrome P450 2C9 (Homo sapiens) (UniProt P11712); assay: qHTS Assay for Inhibitors and Substrates of Cytochrome P450 2C9 (AID 883; active = well fitted curve in the direction sought with a large enough effect; an effect the other way counts as inactive or inconclusive; also: nearly all actives have a fitted effect of over 60% in size; also: potency is read from the fitted curve at half-maximal effect)
# Chain of Cytochrome P450 2C9 (Homo sapiens) (P11712 whole entry, looked up): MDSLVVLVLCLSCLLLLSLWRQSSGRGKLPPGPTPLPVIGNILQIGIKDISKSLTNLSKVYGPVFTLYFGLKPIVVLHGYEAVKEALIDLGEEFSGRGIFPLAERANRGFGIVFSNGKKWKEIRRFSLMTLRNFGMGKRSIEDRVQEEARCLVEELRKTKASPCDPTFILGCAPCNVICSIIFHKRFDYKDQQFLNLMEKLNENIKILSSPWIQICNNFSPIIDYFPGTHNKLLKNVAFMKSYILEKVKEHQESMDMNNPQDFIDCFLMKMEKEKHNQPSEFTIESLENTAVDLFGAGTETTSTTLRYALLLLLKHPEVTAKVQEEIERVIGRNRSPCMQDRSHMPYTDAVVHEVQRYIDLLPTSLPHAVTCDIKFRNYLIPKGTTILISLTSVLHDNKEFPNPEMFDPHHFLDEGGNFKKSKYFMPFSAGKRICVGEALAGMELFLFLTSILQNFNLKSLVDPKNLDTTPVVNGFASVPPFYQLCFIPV
# Method in brief: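 A luminogenic readout tracked human CYP2C9 (10nM) converting deoxyluciferin (100uM, at KM) in 25mM KPO4 during 60 min at 37C with regenerated NADPH. Values normalized to 57uM sulphaphenazole as complete inhibition.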
# [10] = biological target: Cytochrome P450 3A4 (Homo sapiens) (UniProt P08684); assay: qHTS Assay for Activators of Cytochrome P450 3A4 (AID 885; active = well fitted curve in the direction sought with a large enough effect; an effect the other way counts as inactive or inconclusive; also: nearly all actives have a fitted effect of over 65% in size)
# Chain of Cytochrome P450 3A4 (Homo sapiens) (P08684 whole entry, looked up): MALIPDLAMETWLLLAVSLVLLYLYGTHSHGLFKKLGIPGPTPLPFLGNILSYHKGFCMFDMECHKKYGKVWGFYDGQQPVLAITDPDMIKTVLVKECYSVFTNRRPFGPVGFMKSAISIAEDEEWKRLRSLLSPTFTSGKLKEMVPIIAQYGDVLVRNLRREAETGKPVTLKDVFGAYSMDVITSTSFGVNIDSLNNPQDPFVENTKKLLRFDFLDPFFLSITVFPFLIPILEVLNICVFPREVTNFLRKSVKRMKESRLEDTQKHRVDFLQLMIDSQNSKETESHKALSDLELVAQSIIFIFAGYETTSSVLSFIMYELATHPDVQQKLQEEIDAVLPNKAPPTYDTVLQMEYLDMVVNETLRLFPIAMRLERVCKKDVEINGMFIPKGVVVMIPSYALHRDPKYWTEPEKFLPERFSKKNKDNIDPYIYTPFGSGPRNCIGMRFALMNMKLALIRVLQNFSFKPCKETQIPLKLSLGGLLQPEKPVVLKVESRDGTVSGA
# Method in brief: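 Human CYP3A4 dealkylates Luciferin-PPXE to luciferin, which luciferase detection converts to light. Substrate was at its KM (25uM), buffer 200mM KPO4, reaction 60 min at RT.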
# [11] = qHTS Assay for Identification of Small Molecule Agonists for Thrombopoietin (TPO) Signaling Pathway (AID 917; active = well fitted curve in the direction sought with a large enough effect; an effect the other way counts as inactive or inconclusive; also: % is scaled to controls: 0 for no effect and ±100 for the full control effect)
# Method in brief: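 Stimulation at the TPO EC50 (26 pM final) was used to detect activators. Ba/F3 mouse cells bearing human TPO receptor and a luciferase reporter under the Glycoprotein IIb promoter were exposed to compounds for 24 hrs at 37 C.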
# [12] = biological target: Muscarinic acetylcholine receptor M1 (Rattus norvegicus) (UniProt P08482); assay: qHTS Assay for Antagonists of Acetylcholine Muscarinic M1 Receptor: Kinetic Measurement of Intracellular Calcium Response (AID 943; active = well fitted curve in the direction sought with a large enough effect; an effect the other way counts as inactive or inconclusive; also: potency is read from the fitted curve at half-maximal effect; nearly all actives have a fitted effect of over 75% in size)
# Chain of Muscarinic acetylcholine receptor M1 (Rattus norvegicus) (P08482 whole entry, looked up): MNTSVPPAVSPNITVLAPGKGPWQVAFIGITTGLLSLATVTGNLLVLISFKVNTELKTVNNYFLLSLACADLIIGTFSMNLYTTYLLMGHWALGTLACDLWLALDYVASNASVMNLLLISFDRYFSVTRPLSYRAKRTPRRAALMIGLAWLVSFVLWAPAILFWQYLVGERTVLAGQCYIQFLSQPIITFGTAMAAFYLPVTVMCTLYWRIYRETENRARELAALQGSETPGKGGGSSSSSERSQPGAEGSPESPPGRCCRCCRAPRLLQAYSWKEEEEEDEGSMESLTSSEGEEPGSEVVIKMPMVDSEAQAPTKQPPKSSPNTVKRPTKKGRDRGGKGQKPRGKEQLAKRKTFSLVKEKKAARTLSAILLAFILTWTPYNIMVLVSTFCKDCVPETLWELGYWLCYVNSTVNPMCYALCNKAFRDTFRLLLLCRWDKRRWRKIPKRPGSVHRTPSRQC
# Method in brief: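 Quantitative HTS in CHO-M1 (rat receptor) cells: 10 min compound exposure ahead of 100 nM carbachol, Fluo-4 fluorescence followed 4 min, value expressed as peak-to-basal ratio.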
# [13] = biological target: Muscarinic acetylcholine receptor M1 (Rattus norvegicus) (UniProt P08482); assay: qHTS Assay for Antagonists of Acetylcholine Muscarinic M1 Receptor: Measurement of IP-One Response (AID 944; active = well fitted curve in the direction sought with a large enough effect; an effect the other way counts as inactive or inconclusive; also: potency is read from the fitted curve at half-maximal effect; nearly all actives have a fitted effect of over 75% in size)
# Method in brief: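 Antagonism was measured as loss of carbachol-driven (EC80) IP1 accumulation in CHO cells carrying rat M1, using a homogeneous IP-One TR-FRET kit read at 620 and 665 nm.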
# [14] = biological target: Pyruvate kinase PKM (Homo sapiens) (UniProt P14618); assay: qHTS Assay for Activators of Human Muscle Pyruvate Kinase (AID 954; active = well fitted curve in the direction sought with a large enough effect, not every such curve was filed as active;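 also: 0% = uninhibited enzyme and -100% = no enzyme or full thiadiazolimine inhibition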)
# Method in brief: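 Compound pinned into substrate mix (0.5 mM PEP, 0.1 mM ADP), then 0.1 nM PKM2 added; 1 h, RT. Stop/detection luciferase reagent added, luminescence read. Normalized to no-inhibition and no-enzyme or reference-inhibitor controls.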
# [15] = biological target: Alpha-galactosidase (Coffea arabica) (UniProt Q42656); assay: Counterscreen for Glucocerebrosidase Inhibitors: qHTS Assay for Coffee Bean alpha-Galactosidase at pH 4.5 (AID 957; active = well fitted curve in the direction sought with a large enough effect; an effect the other way counts as inactive or inconclusive;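 also: plate controls were enzyme alone for no effect and no enzyme for full effect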)
# Chain of Alpha-galactosidase (Coffea arabica) (Q42656 whole entry, looked up): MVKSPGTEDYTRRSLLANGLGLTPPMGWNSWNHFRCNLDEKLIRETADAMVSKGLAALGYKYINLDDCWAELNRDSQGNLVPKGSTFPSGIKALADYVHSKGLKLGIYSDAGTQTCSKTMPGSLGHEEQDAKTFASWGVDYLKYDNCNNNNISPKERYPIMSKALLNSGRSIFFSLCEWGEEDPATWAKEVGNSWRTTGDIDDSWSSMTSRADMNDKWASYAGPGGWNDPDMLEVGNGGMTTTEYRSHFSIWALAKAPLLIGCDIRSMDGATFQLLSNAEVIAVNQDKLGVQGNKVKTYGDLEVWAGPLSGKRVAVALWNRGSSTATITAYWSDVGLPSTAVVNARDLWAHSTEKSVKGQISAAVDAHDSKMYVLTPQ
# Method in brief: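 Quantitative HTS of compounds (0.7 nM to 77 uM) against coffee bean alpha-galactosidase at pH 4.5, measuring 4-methylumbelliferone fluorescence released from 80 uM substrate.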
# [16] = biological target: Alpha-galactosidase A (Homo sapiens) (UniProt P06280); assay: Counterscreen for Glucocerebrosidase Inhibitors: qHTS Assay for Human alpha-Galactosidase at pH 4.5 (AID 992; active = well fitted curve in the direction sought with a large enough effect; an effect the other way counts as inactive or inconclusive; also: 0% is about no effect)
# Method in brief: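 Steps: enzyme (2 nM final), then compound across 0.7 nM to 77 uM, then 80 uM fluorogenic galactopyranoside substrate; incubate 20 min at room temperature; quench at pH 10; measure fluorescence at 365/440 nm.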
# [17] = biological target: Alpha-galactosidase (Coffea arabica) (UniProt Q42656); assay: Counterscreen for Glucocerebrosidase Inhibitors: qHTS Assay for Coffee Bean alpha-Galactosidase at pH 5.9 (AID 998; active = well fitted curve in the direction sought with a large enough effect; an effect the other way counts as inactive or inconclusive;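 also: plate controls were uninhibited enzyme for no effect and no-enzyme basal signal for full effect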)
# Method in brief: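 In 50 mM citric acid pH 5.9 with 0.005% Tween-20, coffee bean enzyme hydrolyses 80 uM 4-MU alpha-D-galactopyranoside over 20 min at RT. Activity is normalized to controls; AC50 comes from Hill-modelled concentration-response data.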
# [18] = biological target: Cytochrome P450 1A2 (Homo sapiens) (UniProt P05177); assay: p450-cyp1a2 (AID 410; calls by dose curve; also: potency is read from the fitted curve at half-maximal effect;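 as to activity change, negative = inhibition: -100% = full effect of reference inhibitor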)
# Chain of Cytochrome P450 1A2 (Homo sapiens) (P05177 whole entry, looked up): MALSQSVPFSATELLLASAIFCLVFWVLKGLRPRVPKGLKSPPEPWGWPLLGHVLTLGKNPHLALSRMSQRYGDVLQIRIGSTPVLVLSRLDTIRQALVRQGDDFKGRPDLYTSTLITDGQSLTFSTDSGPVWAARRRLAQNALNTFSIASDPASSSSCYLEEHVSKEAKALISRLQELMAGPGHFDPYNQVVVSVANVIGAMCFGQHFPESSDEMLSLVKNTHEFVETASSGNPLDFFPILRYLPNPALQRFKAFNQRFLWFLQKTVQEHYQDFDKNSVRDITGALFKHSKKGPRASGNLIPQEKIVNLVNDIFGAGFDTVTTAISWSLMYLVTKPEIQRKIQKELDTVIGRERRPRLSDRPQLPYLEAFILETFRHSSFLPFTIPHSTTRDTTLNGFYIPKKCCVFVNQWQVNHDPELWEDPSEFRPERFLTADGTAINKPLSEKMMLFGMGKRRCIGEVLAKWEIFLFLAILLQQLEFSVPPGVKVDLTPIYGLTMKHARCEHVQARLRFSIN
# Method in brief: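 Read-out is luminescence from luciferin produced by CYP1A2 demethylation of Luciferin-ME (100uM, at Km). Detection reagent stopped the 60 min NADPH-dependent reaction; signals were normalized to 57 uM furafylline.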
# [19] = biological target: Cytochrome P450 2D6 (Homo sapiens) (UniProt P10635); assay: qHTS Assay for Inhibitors and Substrates of Cytochrome P450 2D6 (AID 891; active = well fitted curve in the direction sought with a large enough effect; an effect the other way counts as inactive or inconclusive; also: nearly all actives have a fitted effect of over 60% in size; also: potency is read from the fitted curve at half-maximal effect)
# Chain of Cytochrome P450 2D6 (Homo sapiens) (P10635 whole entry, looked up): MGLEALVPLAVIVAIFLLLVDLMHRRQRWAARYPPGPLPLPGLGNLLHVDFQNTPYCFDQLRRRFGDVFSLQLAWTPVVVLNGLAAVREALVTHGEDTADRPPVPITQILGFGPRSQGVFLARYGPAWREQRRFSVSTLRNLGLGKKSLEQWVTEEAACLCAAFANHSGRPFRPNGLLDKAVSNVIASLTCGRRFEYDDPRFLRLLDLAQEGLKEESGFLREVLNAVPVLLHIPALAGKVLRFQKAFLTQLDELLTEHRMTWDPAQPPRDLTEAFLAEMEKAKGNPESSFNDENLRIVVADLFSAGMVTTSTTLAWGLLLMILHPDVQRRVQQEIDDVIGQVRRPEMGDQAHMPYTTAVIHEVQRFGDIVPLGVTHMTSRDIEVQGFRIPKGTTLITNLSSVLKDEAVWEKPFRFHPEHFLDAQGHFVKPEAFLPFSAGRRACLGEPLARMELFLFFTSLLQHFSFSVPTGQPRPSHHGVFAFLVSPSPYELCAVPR
# Method in brief: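 Luminescent read-out of luciferin formed by 5 nM human CYP2D6 demethylating 30 uM Luciferin-ME EGE (Km level) over 60 min at room temperature after NADPH regeneration addition. Data normalized to full inhibition by 1.43 uM quinidine.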
# [20] = biological target: Cytochrome P450 2C19 (Homo sapiens) (UniProt P33261); assay: qHTS Assay for Inhibitors and Substrates of Cytochrome P450 2C19 (AID 899; active = well fitted curve in the direction sought with a large enough effect; an effect the other way counts as inactive or inconclusive; also: nearly all actives have a fitted effect of over 60% in size; also: potency is read from the fitted curve at half-maximal effect)
# Chain of Cytochrome P450 2C19 (Homo sapiens) (P33261 whole entry, looked up): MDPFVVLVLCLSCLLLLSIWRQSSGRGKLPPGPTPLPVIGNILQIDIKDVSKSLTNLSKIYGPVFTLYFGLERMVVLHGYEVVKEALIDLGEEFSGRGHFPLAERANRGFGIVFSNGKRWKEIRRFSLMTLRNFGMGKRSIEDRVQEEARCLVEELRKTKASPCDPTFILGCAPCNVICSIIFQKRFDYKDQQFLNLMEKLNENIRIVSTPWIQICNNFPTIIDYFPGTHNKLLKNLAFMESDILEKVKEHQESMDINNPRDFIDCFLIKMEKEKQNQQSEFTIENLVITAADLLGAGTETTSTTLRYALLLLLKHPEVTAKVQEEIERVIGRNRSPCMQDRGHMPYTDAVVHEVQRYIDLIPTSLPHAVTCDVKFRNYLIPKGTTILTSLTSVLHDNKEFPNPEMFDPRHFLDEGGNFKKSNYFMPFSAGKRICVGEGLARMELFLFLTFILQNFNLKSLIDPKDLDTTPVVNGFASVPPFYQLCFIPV
# Method in brief: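 NADPH-dependent conversion of Luciferin-H EGE (10uM, at KM) by 5nM enzyme in 50mM KPO4, 60 min at 37C following 10 min compound preincubation. Stopped with luciferin detection buffer; luminescence read after 20 min.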
# [21] = NFAT Signaling Pathway (AID 444); conditions: Jurkat NFAT-bla M1, carbachol, beta-lactamase ratio, 5 h; at 17.2 µM (top of the series) unless noted
# Method in brief: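 Jurkat cells carrying an NFAT-driven β-lactamase reporter and co-transfected muscarinic M1 receptor were treated with compound plus carbachol (1 uM final, an EC50 level) for 5 h at 37 °C. CCF4 loading followed for 1 h at RT; 460/530 nm ratio gave %activity.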
# [22] = biological target: Cytochrome P450 3A4 (Homo sapiens) (UniProt P08684); assay: qHTS Assay for Inhibitors and Substrates of Cytochrome P450 3A4 (AID 884; active = well fitted curve in the direction sought with a large enough effect; an effect the other way counts as inactive or inconclusive; also: potency is read from the fitted curve at half-maximal effect; nearly all actives have a fitted effect of over 50% in size)
# Method in brief: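 Luminescent readout of luciferin produced by CYP3A4 (20 nM) dealkylation of Luciferin-PPXE, 25 uM (its KM). NADPH-driven reaction ran 60 min at RT after 10 min compound preincubation; data scaled to 57 uM ketoconazole as 100% inhibition.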
# [23] = biological target: Ubiquitin carboxyl-terminal hydrolase 1 (Homo sapiens) (UniProt O94782); assay: Inhibitors of USP1/UAF1: Pilot qHTS (AID 504865; active = well fitted curve in the direction sought with a large enough effect; an effect the other way counts as inactive or inconclusive; also: potency is read from the fitted curve at half-maximal effect; nearly all actives have a fitted effect of over 35% in size)
# Method in brief: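 USP1/UAF1 complex at 1 nM preincubated 15 min at room temperature with compound, then Ub-Rho substrate added at 150 nM final. Fluorescence (480/540 nm) read kinetically in 50 mM HEPES pH 7.8, 0.5 mM EDTA, 1 mM TCEP, 0.1 mg/ml BSA, 0.01% Tween-20.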
compound,measurement,setting,value
CN1CCc2nc3sc(C#N)c(N)c3c(-c3cccs3)c2C1,"activity change, negative = inhibition",[1],-0.879%
same,Potency,[2],> 20.6 µM
CN1CC=C2C(C#N)=C(N)C(C#N)(C#N)C(c3ccncc3)C2C1 (stereo not drawn),"activity change, negative = inhibition",[1],21.4%
same,outcome,[3],inactive
same,Potency,[2],> 20.6 µM
same,Potency,[4],inactive
CN1[C@@H]2CC[C@H]1CC(O[C@@H](c1ccccc1)c1ccccc1N)C2 (stereo partly drawn),"activity change, negative = inhibition",[1],12.1% [at 38 µM]
same,Potency,[2],> 46 µM
same,Potency,[5],> 46 µM
same,outcome,[6],inactive
same,outcome,[7],inactive
same,Potency,[8],inactive
same,Potency,[9],inactive
same,Potency,[10],inactive
same,outcome,[11],inactive
same,Potency,[12],0.0141 µM (active)
same,Potency,[13],0.0071 µM (active)
same,outcome,[14],inactive
same,outcome,[15],inactive
same,outcome,[16],inactive
same,outcome,[17],inactive
Cc1c(N=Cc2c(O)n(CCc3ccccc3)c(=O)[nH]c2=O)c(=O)n(-c2ccccc2)n1C,"activity change, negative = inhibition",[1],-11.1%
same,outcome,[3],inactive
same,Potency,[2],> 20.6 µM
C[C@H]1CCC/C=C/C2C[C@H](O)CC2[C@H](O)/C=C/C(=O)O1 (stereo partly drawn),"activity change, negative = inhibition",[1],5.62%
same,outcome,[3],inactive
same,Potency,[2],> 20.6 µM
CCCCOCCCn1c(N)c(C(=O)OCCOC)c2nc3ccccc3nc21,"activity change, negative = inhibition",[1],-2.11%
same,outcome,[3],inactive
same,Potency,[2],> 20.6 µM
c1cc2c(cc1[C@H]1OC[C@H]3[C@@H]1CO[C@H]3c1ccc3c(c1)OCO3)OCO2,Potency,[18],2 µM (active)
same,Potency,[2],> 46 µM
same,Potency,[5],> 46 µM
same,outcome,[6],inactive
same,outcome,[7],inactive
same,Potency,[9],3.98 µM (active)
same,Potency,[19],15.8 µM (active)
same,Potency,[20],3.16 µM (active)
CCN1C[C@@]2(C)CC[C@H](O)[C@@]34[C@@H]5C[C@H]6[C@H](O)[C@@H]5[C@](O)(C[C@@H]6OC)[C@H](C[C@@H]23)[C@H]14,Potency,[18],inactive
same,Potency,[2],> 46 µM
same,Potency,[5],> 46 µM
same,outcome,[6],inactive
same,Potency,[9],inactive
same,Potency,[19],inactive
same,Potency,[20],inactive
CCN(CC)CCCNC(=O)c1c(O)c2ccccc2n(Cc2ccccc2)c1=O,"activity change, negative = inhibition",[1],27.1%
same,outcome,[3],inactive
same,Potency,[2],> 20.6 µM
C=CCn1c(O)c(C=Nc2ccc(N(CC)CC)cc2)c(=O)[nH]c1=O,"activity change, negative = inhibition",[1],-13.2%
same,outcome,[3],inactive
same,Potency,[2],> 20.6 µM
Cn1c(O)c(C=NC2CCN(Cc3ccccc3)CC2)c(=O)n(C)c1=O,"activity change, negative = inhibition",[1],-11.6%
same,outcome,[3],inactive
same,Potency,[2],> 20.6 µM
CCCCCC[C@H]1C(=O)O[C@H](C)[C@H](NC(=O)c2cccc(NC=O)c2O)C(=O)O[C@@H](C)[C@H]1OC(=O)CC(C)C,Potency,[18],inactive
same,"activity change, negative = inhibition",[21],-34.3%
same,Potency,[2],> 20.6 µM
same,Potency,[5],> 20.6 µM
same,outcome,[6],inactive
same,outcome,[7],inactive
same,Potency,[22],5.01 µM (active)
same,Potency,[10],inactive
same,Potency,[23],28.2 µM (active)
